Measurements reported in PubChem BioAssay (NCATS).
Inconclusive results are not listed. Activity calls are given as the source filed them. The call rests on the fitted dose curve; in most records, active means well fitted curve in the direction sought with a large enough effect; inconclusive means small, poorly fitted or top-dose-only effect, or another doubt; inactive means no such curve, though single readings can be large; an effect the other way counts as inactive or inconclusive.

Experiments:
[1] = target: Rap guanine nucleotide exchange factor 3 (Homo sapiens) (UniProt O95398); assay: Confirmatory qHTS for agonist of cAMP-regulated guanine nucleotide exchange factor 3 (EPAC1) (AID 1645881);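 further: EPAC1 catalysed release of BODIPY-GDP from Rap1B seen as fluorescence loss; nearly all actives have a fitted effect of over 75% in size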
Sequence of Rap guanine nucleotide exchange factor 3 (Homo sapiens) (O95398 whole entry, looked up): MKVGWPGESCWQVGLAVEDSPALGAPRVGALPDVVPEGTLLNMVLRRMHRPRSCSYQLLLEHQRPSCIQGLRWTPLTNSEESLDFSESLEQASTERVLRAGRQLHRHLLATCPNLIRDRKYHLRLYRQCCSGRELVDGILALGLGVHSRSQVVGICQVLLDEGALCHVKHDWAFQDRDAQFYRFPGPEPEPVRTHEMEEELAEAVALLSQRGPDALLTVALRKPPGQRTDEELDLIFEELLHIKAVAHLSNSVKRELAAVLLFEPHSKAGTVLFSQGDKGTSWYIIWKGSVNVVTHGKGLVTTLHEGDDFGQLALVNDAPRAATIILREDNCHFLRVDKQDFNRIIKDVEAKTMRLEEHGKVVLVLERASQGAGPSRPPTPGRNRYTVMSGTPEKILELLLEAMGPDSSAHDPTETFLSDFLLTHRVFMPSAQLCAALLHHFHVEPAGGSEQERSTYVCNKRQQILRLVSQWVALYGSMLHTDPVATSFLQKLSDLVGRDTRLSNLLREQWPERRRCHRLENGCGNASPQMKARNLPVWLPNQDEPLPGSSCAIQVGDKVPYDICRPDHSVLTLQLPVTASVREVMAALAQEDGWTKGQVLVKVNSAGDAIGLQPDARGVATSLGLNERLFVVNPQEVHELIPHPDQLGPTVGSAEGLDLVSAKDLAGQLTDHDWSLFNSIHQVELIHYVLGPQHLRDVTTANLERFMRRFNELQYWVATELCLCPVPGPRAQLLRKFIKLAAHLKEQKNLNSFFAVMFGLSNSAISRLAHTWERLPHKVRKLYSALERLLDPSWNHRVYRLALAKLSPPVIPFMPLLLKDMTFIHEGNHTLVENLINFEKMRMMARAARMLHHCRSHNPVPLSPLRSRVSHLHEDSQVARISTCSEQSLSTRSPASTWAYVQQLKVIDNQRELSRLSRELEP

[2] = target: Rap guanine nucleotide exchange factor 4 (Homo sapiens) (UniProt Q8WZA2); assay: Confirmatory qHTS for antagonist of cAMP-regulated guanine nucleotide exchange factor 4 (EPAC2) (AID 1645885); further: nearly all actives have a fitted effect of over 25% in size
Sequence of Rap guanine nucleotide exchange factor 4 (Homo sapiens) (Q8WZA2 whole entry, looked up): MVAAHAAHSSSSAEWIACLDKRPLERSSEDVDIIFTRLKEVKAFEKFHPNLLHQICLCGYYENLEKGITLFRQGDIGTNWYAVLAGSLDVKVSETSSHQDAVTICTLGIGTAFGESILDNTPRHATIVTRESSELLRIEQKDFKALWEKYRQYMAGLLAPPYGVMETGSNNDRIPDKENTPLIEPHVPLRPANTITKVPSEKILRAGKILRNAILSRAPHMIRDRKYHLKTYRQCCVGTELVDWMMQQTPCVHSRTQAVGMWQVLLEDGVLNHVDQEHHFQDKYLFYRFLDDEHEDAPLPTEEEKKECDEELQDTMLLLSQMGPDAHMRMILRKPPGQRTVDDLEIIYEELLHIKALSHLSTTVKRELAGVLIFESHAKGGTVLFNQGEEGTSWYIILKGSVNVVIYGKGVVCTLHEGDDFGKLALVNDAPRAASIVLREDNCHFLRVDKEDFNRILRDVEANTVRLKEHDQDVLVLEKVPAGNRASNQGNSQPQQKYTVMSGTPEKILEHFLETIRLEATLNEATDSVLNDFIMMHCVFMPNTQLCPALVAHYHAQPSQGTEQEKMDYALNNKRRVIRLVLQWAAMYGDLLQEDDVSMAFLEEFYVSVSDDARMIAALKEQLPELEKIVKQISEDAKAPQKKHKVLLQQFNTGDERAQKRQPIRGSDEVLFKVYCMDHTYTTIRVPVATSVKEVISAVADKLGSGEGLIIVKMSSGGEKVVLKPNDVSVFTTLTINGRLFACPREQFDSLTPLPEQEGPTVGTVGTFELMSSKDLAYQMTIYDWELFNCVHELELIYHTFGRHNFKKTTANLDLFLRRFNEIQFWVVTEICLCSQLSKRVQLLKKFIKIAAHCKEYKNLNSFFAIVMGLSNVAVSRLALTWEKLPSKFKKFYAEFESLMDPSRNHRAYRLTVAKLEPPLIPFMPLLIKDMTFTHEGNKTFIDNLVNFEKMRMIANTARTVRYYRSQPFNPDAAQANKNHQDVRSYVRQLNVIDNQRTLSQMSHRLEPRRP

[3] = target: Rap guanine nucleotide exchange factor 3 (Homo sapiens) (UniProt O95398); assay: Counterscreen qHTS for antagonist of cAMP-regulated guanine nucleotide exchange factor 3 (EPAC1) (AID 1645888);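 further: fluorescence loss as bound BODIPY-GDP is released from Rap1B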
Summary of the method: (§1)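 Measured: fluorescence of BODIPY-GDP bound to Rap1B, which falls as exchange proceeds. Conditions include 50 uM competing GDP, 5 and 30 min reads, and a later cAMP challenge for antagonist detection.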

[4] = target: Rap guanine nucleotide exchange factor 3 (Homo sapiens) (UniProt O95398); assay: Counterscreen qHTS for agonist of cAMP-regulated guanine nucleotide exchange factor 3 (EPAC1) (AID 1645889); further: nearly all actives have a fitted effect of over 40% in size
Summary of the method: as §1

Measured: Potency

COc1cccc2cc(/C(=N/O)c3ccccc3)oc12
inactive: [1] | [2] | [3]

O=[N+]([O-])c1cccc(S(=O)(=O)Nc2cccc(-c3ccc(N4CCCC4)nn3)c2)c1
inactive: [1] | [2] inactive [at 12.7 µM] | [3]

CC(C)C(NC(=O)C1CC(=O)N(Cc2ccccc2)C1)c1nc2ccccc2[nH]1 (configuration not stated)
inactive: all assays above

Cn1cccc1/C=C1\SC(=S)N(NC(=O)c2cccc(Cl)c2)C1=O
inactive: all assays above

COc1ccc(OC)c(NC(=O)CSc2ncnc3sc(C)cc23)c1
inactive: all assays above

COc1ccc(OC)c(NC(=O)CSc2nccn2-c2cc(C)cc(C)c2)c1
inactive: all assays above
